Inconclusive results are not listed. Active and inactive are the calls of the source. How the source made its calls, unless noted: active means hit-call score of the fitted dose curve at least 0.9, where 1 is the maximum; inactive means score below 0.9.

Test [1] concerns Sodium/Iodide Symporter (NIS), SLC5A5 (gene 6528). As to the kind of experiment: CPHEA_Stoker_NIS_Inhibition_RAIU: CPHEA's Radioactive Iodide Uptake (RAIU) Assay for Sodium/Iodide Symporter (NIS) Inhibition, Stoker and Laws Labs (AID 2283841; active means hit-call score of the fitted dose curve at least 0.9, where 1 is the maximum). A digest of the protocol: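 hNIS-HEK293T-EPA cells incubated 2 h at room temperature with compound (0.001–100 uM, 0.5% DMSO) and 329 pM final 125I in HBSS/10 mM HEPES, pH 7.4. Intracellular 125I counted; normalised to DMSO maximal uptake, triplicate, three biological replicates.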

Test [2] can be described thus: CPHEA_Stoker_NIS_Cytotoxicity: Cytotoxicity Assessment for CPHEA's Radioactive Iodide Uptake (RAIU) Assay for Sodium/Iodide Symporter (NIS) Inhibition, Stoker and Laws Labs (AID 2283897; active means hit-call score of the fitted dose curve at least 0.9, where 1 is the maximum;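 on AC50: active means loss of ATP signal versus DMSO meaning cytotoxicity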). The method, boiled down: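 hNIS-HEK293T-EPA cells, human NIS expressed in HEK293T, treated 2 h with chemicals (0.001–100 uM, 0.5% final DMSO). ATP content read by CellTiter-Glo luminescence; loss of signal analysed relative to DMSO.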

Test [3] is described as follows: CEETOX_H295R_11DCORT_noMTC: CeeTox H295R High-throughput Steroidogenesis Assay for 11-Deoxycortisol (11DCORT), maximum tolerated concentration (MTC) filtered results only (AID 2283911). The following applies: actives raise or lower the signal. A digest of the protocol:
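Forskolin-primed (10 uM, 48 h) H295R adrenal cells are dosed for 48 h at 0.1% DMSO; medium 11-deoxycortisol is quantified by LC-MS/MS against a 7-point standard curve, with activity fitted in both directions versus DMSO.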

Test [4] is described as follows: CEETOX_H295R_OHPREG_noMTC: CeeTox H295R High-throughput Steroidogenesis Assay for OH-Pregnenolone (OHPREG), maximum tolerated concentration (MTC) filtered results only (AID 2283912). The settings on record: actives raise or lower the signal. The method, boiled down: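 H295R human adrenal cells, forskolin-prestimulated (10 uM, 48 h), then exposed to test chemical in 0.1% DMSO for 48 h. 17alpha-hydroxypregnenolone in medium measured by HPLC-MS/MS after MTBE extraction; bidirectional fit versus DMSO, concentrations not MTC-filtered.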

The nature of test [5]: CEETOX_H295R_OHPROG_noMTC: CeeTox H295R High-throughput Steroidogenesis Assay for OH-Progesterone (OHPROG), maximum tolerated concentration (MTC) filtered results only (AID 2283914). The following applies: actives raise or lower the signal. The method, boiled down:
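H295R human adrenal cells prestimulated 48 h with 10 uM forskolin, then exposed 48 h to test chemical (0.1% DMSO final). Medium 17alpha-hydroxyprogesterone extracted with MTBE, quantified by HPLC-MS/MS; bidirectional fit versus DMSO, concentrations not MTC-filtered.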

A short description of test [6]: CEETOX_H295R_ANDR_noMTC: CeeTox H295R High-throughput Steroidogenesis Assay for Androstenedione (ANDR), maximum tolerated concentration (MTC) filtered results only (AID 2283915). The settings on record: actives raise or lower the signal. A digest of the protocol:
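H295R cells, passage 10 or below, prestimulated 48 h with 10 uM forskolin, then exposed 48 h to chemical in 0.1% DMSO. Medium androstenedione extracted with MTBE, quantified by HPLC-MS/MS; concentrations not MTC-filtered; bidirectional fit versus DMSO.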

Test [7] is described as follows: CEETOX_H295R_CORTISOL_noMTC: CeeTox H295R High-throughput Steroidogenesis Assay for Cortisol, maximum tolerated concentration (MTC) filtered results only (AID 2283916). The settings on record: actives raise or lower the signal. A digest of the protocol: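 H295R adrenal cells were pre-stimulated 48 h with 10 uM forskolin, then exposed 48 h to test chemical in 0.1% DMSO. Medium cortisol was measured by MTBE extraction and HPLC-MS/MS; bidirectional fit versus DMSO, concentrations not MTC-filtered.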

Test [8] can be described thus: CEETOX_H295R_CORTIC_noMTC: CeeTox H295R High-throughput Steroidogenesis Assay for Corticosterone (CORTIC), maximum tolerated concentration (MTC) filtered results only (AID 2283917). The settings on record: actives raise or lower the signal. A digest of the protocol:
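H295R, 10 uM forskolin prestim 48 h → test chem (0.1% DMSO final) 48 h → media MTBE extraction → HPLC-MS/MS corticosterone. Bidirectional fit vs DMSO baseline; no MTT-based MTC filtering.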

Test [9] can be described thus: CEETOX_H295R_DOC_noMTC: CeeTox H295R High-throughput Steroidogenesis Assay for DOC, maximum tolerated concentration (MTC) filtered results only (AID 2283918). The following applies: actives raise or lower the signal. The method, boiled down:
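H295R cells prestimulated 48 h with 10 uM forskolin, then exposed 48 h to test chemical (0.1% DMSO final). Medium 11-deoxycorticosterone extracted with MTBE, quantified by HPLC-MS/MS; bidirectional fit versus DMSO, concentrations not MTC-filtered.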

The nature of test [10]: CEETOX_H295R_ESTRADIOL_noMTC: CeeTox H295R High-throughput Steroidogenesis Assay for Estradiol, maximum tolerated concentration (MTC) filtered results only (AID 2283919). The following applies: actives raise or lower the signal. A digest of the protocol: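 H295R human adrenal cells pre-stimulated 48 h with 10 uM forskolin, then exposed 48 h to chemical (0.1% DMSO final). Estradiol in medium measured by HPLC-MS/MS after MTBE extraction and dansyl derivatization; bidirectional fit versus DMSO, concentrations not MTT-filtered.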

Test [11] can be described thus: CEETOX_H295R_PROG_noMTC: CeeTox H295R High-throughput Steroidogenesis Assay for Progesterone (PROG), maximum tolerated concentration (MTC) filtered results only (AID 2283920). The settings on record: actives raise or lower the signal. A digest of the protocol:
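H295R human adrenal cells were prestimulated 48 h with 10 uM forskolin, then exposed 48 h to test chemical (0.1% DMSO final). Progesterone in medium was quantified by HPLC-MS/MS; bidirectional fitting versus DMSO, concentrations not MTC-filtered.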

Test [12] is described as follows: CEETOX_H295R_ESTRONE_noMTC: CeeTox H295R High-throughput Steroidogenesis Assay for Estrone, maximum tolerated concentration (MTC) filtered results only (AID 2283921). The following applies: actives raise or lower the signal. A digest of the protocol: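 H295R cells prestimulated 48 h with 10 uM forskolin, then exposed 48 h to chemical in 0.1% DMSO; medium estrone measured by HPLC-MS/MS after MTBE extraction and dansyl derivatization, fitted bidirectionally versus DMSO without MTT-based MTC filtering.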

A short description of test [13]: CEETOX_H295R_TESTO_noMTC: CeeTox H295R High-throughput Steroidogenesis Assay for Testosterone (TESTO), maximum tolerated concentration (MTC) filtered results only (AID 2283924). The following applies: actives raise or lower the signal. A digest of the protocol:
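H295R cells prestimulated 48 h with 10 uM forskolin, then exposed 48 h to chemicals in 0.1% DMSO final. Testosterone in medium quantified by MTBE extraction and HPLC-MS/MS; bidirectional fit versus DMSO, concentrations […] filtered by MTT-based maximum tolerated concentration.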

For `C=C(C)C(=O)[O][Sn]([CH2]CCC)([CH2]CCC)[CH2]CCC`, the figures for the AC50 in test [1] and in [2] were 5.24 µM (active) and 1.25 µM (active), respectively.
As for `c1cc[c]([Hg][c]2ccccc2)cc1`, the outcome in test [1], in test [2], in test [10] and in test [12] was inactive. In addition, the AC50 (usually the concentration at which the activity in the assay is half-maximal) is 53.6 µM (active) in test [3]; 27.1 µM (active) in test [4]; 32 µM (active) in test [5]; 50 µM (active) in [6]; 36.9 µM (active) in [7]; 76.1 µM (active) in test [8]. The figures for the AC50 in [9], in test [11] and in test [13] were 2.26 µM (active), 21.9 µM (active) and 67.9 µM (active), respectively.
On to `CCC1(c2ccc(N)cc2)CCC(=O)NC1=O` (stereo not given), for which the result in test [3], in [4], in test [5], in test [6], in test [7] and in test [8] was inactive. For the same compound, the result in [9], in [11] and in test [13] was inactive.
As for `CCOP(=S)(OCC)Oc1nc(Cl)c(Cl)cc1Cl`, the outcome in test [1] and in [2] was inactive.
For `CCOP(=S)(OCC)SCSP(=S)(OCC)OCC`, the outcome in test [1] and in test [2] was inactive.
On to `CCC[CH2][Sn]([CH2]CCC)([CH2]CCC)[O]C(=O)c1ccccc1`, for which the results for the AC50 in test [1] and in [2] were 1.4 µM (active) and 9.05 µM (active), respectively.
Take `O=C/C=C/c1ccccc1`: the outcome in [1] and in [2] was inactive.
Regarding `CCCCCCCCSC(=O)Oc1cc(Cl)nnc1-c1ccccc1`, the result in [1] and in test [2] was inactive.
In the case of `O=C1C(Cl)=C(Cl)C(=O)c2ccccc21`, the AC50 in test [1] was 9.92 µM (active); in test [2] it was 50 µM (active).
In the case of `CCC(C)(C)c1ccc(O)c(C(C)(C)CC)c1`, in test [1], the outcome was inactive. Further, in [2], the AC50 was 9.92 µM (active).
For the compound `O=C(NCO)NCO`, the outcome in test [1] and in test [2] was inactive.
In the case of `O=C(OC1CCCCC1)c1ccccc1C(=O)OC1CCCCC1`, the outcome in test [1], in test [2], in test [7], in test [8] and in [11] was inactive. In addition, the AC50 was 2.24 µM (active) in test [3], 2.11 µM (active) in test [4], 0.549 µM (active) in test [5] and 13.5 µM (active) in test [9].
As for `CC(=O)[O][Hg][c]1ccccc1`, the AC50 in [1] is 50 µM (active); in test [2] it was 9.92 µM (active).
Regarding `O=C(O)C(F)(F)C(F)(F)C(F)(F)C(F)(F)C(F)(F)C(F)(F)F`, the outcome in [1] and in test [2] was inactive.
In the case of `COP(=S)(OC)Oc1ccc(Sc2ccc(OP(=S)(OC)OC)cc2)cc1`, the outcome in test [1] and in test [2] was inactive.
As for `NNC(=S)NN`, the outcome in test [1] and in [2] was inactive.
Turning to `Cc1ccccc1C(=O)Nc1cccc(OC(C)C)c1`, the outcome in test [1] and in test [2] was inactive.
For `Cn1sc(Cl)cc1=O`, the outcome in test [1], in test [2], in test [3], in [4], in [5] and in test [7] was inactive. The outcome in test [8], in [9], in test [10], in test [11] and in test [12] was inactive.

The values above are taken from PubChem BioAssay (EPA / NIEHS).
